High-throughput results: PubChem BioAssay, several laboratories
Sampled rows, rich in hits. Any-hit rate of the full collection: about 1.2%.
PriA SSB inh: K. pneumoniae PriA-SSBct interaction inhibition | actives 0.6% (n = 430,000) | AlphaScreen SSBct-PriA binding, biotinylated peptide | inhibition, % at 33 µM; in the data active = inhibition mostly above about 37%, no sharp cut-off; inactive = mostly below about 20%
ugtP null kill: kills S. aureus RN4220 lacking UgtP; S. aureus RN4220 ugtP deletion, OD600 growth, 16 h; growth inhibition, % (test concentration not listed); actives 0.54% (n = 330,000); AID 1259309; in the data active = growth inhibition above about 68%
Sa RN4220 lethal: S. aureus RN4220 growth inhibition. OD600, 16 h. inhibition, % (concentration not given with the values). actives 0.33% (n = 330,000). AID 1259311; in the data active = inhibition above about 85%
BJeLR viability: BJeLR cell viability loss | BJeLR (HRASV12) viability, CellTiter-Glo ATP luminescence, 48 h | inhibition, % (concentration not given with the values) | actives 0.17% (n = 300,000); in the data active = inhibition above about 50%
MazEF act: increases E. coli MazEF RNase cleavage of RNA | FAM/BHQ RNA-DNA oligo cleavage fluorescence, 5 h | P0AE70 | activation, % at 20 µM | actives 0.32% (n = 350,000) | AID 504720; in the data active = activation above about 50%
Target sequence (P0AE70 whole entry, looked up): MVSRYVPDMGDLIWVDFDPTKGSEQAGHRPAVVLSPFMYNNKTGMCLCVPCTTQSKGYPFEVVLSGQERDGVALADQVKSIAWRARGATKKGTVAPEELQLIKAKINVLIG
Numbers stand for hits; 0 = inactive; - = no result shown; + = active, no number; ! = not confirmed by another sample.

SMILES	PriA SSB inh	ugtP null kill	Sa RN4220 lethal	BJeLR viability	MazEF act
c1ccc(-c2noc(-c3ccc4ccccc4c3)n2)nc1	0	0	0	0	0
Cc1ccc(CSc2ncnc3c2cnn3Cc2ccccc2)cc1	0	90	0	0	0
CN(C)c1ccc(/C=C/c2nc3ccccc3s2)cc1	0	0	0	0	0
Oc1ccc(/C=N/NC(=S)Nc2cccnc2)c(O)c1O	-	-	-	0	60
Cn1cccc1C=C1SC(=O)N(c2ccccc2)C1=O	-	0	0	-	-
COc1cccc(-c2sc3ccc(OC)cc3c2-c2ccc(OCCN3CCCC3)cc2)c1	0	90	95	-	0
Cc1c(C)c2cccnc2c2ncccc12	99.2	0	93.2	-	0
CN(C)S(=O)(=O)c1ccc(C(=O)Nc2nnc(-c3ccc4c(c3)CCCC4)o2)cc1	0	99	98	0	0
O=C(NCCN1CCOCC1)c1ccc(Cl)c(S(=O)(=O)N2CCCC2)c1	39	0	0	0	0
CCn1cc(C(=O)NCc2ccco2)c(=O)c2cc(S(=O)(=O)N3CC(C)CC(C)C3)ccc21 (stereo unspecified)	0	0	0	88	0
Cc1[nH]n(-c2ccccc2)c(=O)c1C=Nc1cccc(F)c1	0	0	0	0	0
O=c1[nH][nH]c(=O)c2ncccc12	61.3	-	-	-	-
C=C(C)COc1ccc2c(C)c(CC(=O)N3C[C@H]4C[C@@H](C3)c3cccc(=O)n3C4)c(=O)oc2c1	-	0	0	0	0
CCN(CC)c1ccc(C=NNc2nc3ccccc3[nH]2)cc1	0	99	97	-	-
Cc1ccc(C(C)NC(=O)/C(C#N)=C\c2c(C)[nH]c3ccccc23)cc1 (stereo unspecified)	0	0	0	0	0
COC1C=COC2(C)Oc3c(C)c(O)c4c(O)c(c(CN5CCN(C)CC5)c(O)c4c3C2=O)NC(=O)C(C)=CC=CC(C)C(O)C(C)C(O)C(C)C(OC(C)=O)C1C (stereo unspecified)	0	-	-	-	0
CCCN(CCC)S(=O)(=O)c1ccc(C(=O)NCc2n[nH]c(=S)n2-c2ccc(Cl)c(Cl)c2)cc1	45!	0	0	0	0
CCCNC(=O)c1nnsc1S(=O)c1ccc(Cl)cc1 (stereo unspecified)	0	100	98	0	0
Cc1cc(C=C2C(=O)c3ccccc3C2=O)c(C)n1C	0	0	0	0	0
NC(=O)CSc1nnc2scc(-c3ccc(Cl)cc3)n12	0	-	-	-	-
CCN(CC(=O)Nc1c(F)cccc1F)C(=O)CCc1ccc(OC)cc1	0	0	0	0	0
CCC[n+]1c(C)sc2c3c(ccc21)CCCC3	0	95	97	-	0
Cc1ccc(S(=O)(=O)N2CCN(C(=O)C3Cc4ccccc4CN3C(=O)c3ccco3)CC2)cc1 (stereo unspecified)	0	0	0	0	0
CCCCCc1c(C)nc(Nc2ccccc2)[nH]c1=O	0	0	0	0	0
CCCCN1C(=O)/C(=C2/Sc3ccc(OC)cc3N2CC)SC1=S	0	0	0	0	71
SMILES	PriA SSB inh	ugtP null kill	Sa RN4220 lethal	BJeLR viability	MazEF act
CCOc1ccc([N+](=O)[O-])c(N)c1	0	0	0	0	0
CC(=NNc1nc2ccccc2o1)c1ncccn1	101	-	-	-	0
CS(=O)(=O)c1ccc(CC(=O)Nc2nnc(-c3cc(Cl)sc3Cl)o2)cc1	+!	-	-	-	-
O=C(/C=C/c1cccs1)NCCn1ccnc1-c1ncccn1	116.5	-	-	-	-
CCOc1cccc2sc(N(CCN(C)C)C(=O)c3cc4ccccc4cc3OC)nc12	0	0	0	0	0
CC(C)(C)C(=O)c1sc2nc(-c3cccs3)cc(C(F)(F)F)c2c1N	0	0	0	0	+
N#Cc1nc(COc2ccc(Br)cc2)oc1NCCN1CCOCC1	0	0	0	0	0
Cc1cc(C)c2nc(N3C(=O)C(O)=C(C(=O)c4ccco4)C3c3ccc(O)cc3)sc2c1 (stereo unspecified)	0	0	0	-	0
Cc1ccc(S(=O)(=O)N2CCOCC2)cc1NC(=O)CNCc1ccccn1	43.8	0	0	0	0
O=C(Nc1ccc(Cl)cc1Cl)NC1CCCC1	0	0	0	0	0
Cc1nc2ccc(CN(C)c3ccc(C(=O)N[C@@H](CCC(=O)O)C(=O)O)s3)cc2c(=O)[nH]1	-	-	-	72	-
COc1ccc(-n2ccnc2SCC(=O)Nc2cc(C)ccc2C)c(OC)c1	39	-	-	-	-
CCOC(=O)/C(C#N)=C1/C=C(C)NC(c2ccccc2O)=N1	-	83.2	0	0	0
CC/C(=C\c1ccc(N(C)C)cc1)c1ccncc1	49	0	0	-	0
CC1=CC(=O)CC(=O)N1CC(=O)Nc1nc(-c2ccccn2)cs1	84	-	-	-	-
COc1cc(OC)c(NC(=O)Cn2cccc2)cc1Cl	0	0	0	0	0
O=C(NC12CCC(O)C(SC1)C2=NO)c1ccccc1 (stereo unspecified)	0	0	0	-	-
Cc1ccc(S(=O)c2snnc2C)cc1 (stereo unspecified)	0	0	0	0	0
COc1ccc(OC)c(Nc2nc(CC(=O)NCCC3=CCCCC3)cs2)c1	22.0	-	-	-	-
O=C(NCC1CCN(C(=O)c2cc3ccccc3o2)CC1)c1cc(C2CC2)on1	0	-	-	-	-
O=C(NCC(c1ccco1)N1CCCC1)c1ccc(S(=O)(=O)Nc2ccc(F)cc2)cc1 (stereo unspecified)	0	0	0	-	0
Cc1c(CCC(=O)O)c(=O)oc2cc3occ(-c4ccc(Cl)cc4)c3cc12	0	0	0	0	0
OCc1ccc(-c2nn(Cc3ccccc3)c3ccccc23)o1	41.5	0	0	0	0
Cc1ccc(-c2nc3cccnc3s2)cc1NS(=O)(=O)c1ccc2c(c1)OCCO2	0	0	0	0	0
NC(N)=N/N=C/c1ccc(OCc2ccc(Cl)cc2)cc1	-	-	-	0	0
SMILES	PriA SSB inh	ugtP null kill	Sa RN4220 lethal	BJeLR viability	MazEF act
COCCCN=CC1=C(O)CC(C)(C)CC1=O	0	0	0	0	0
O=C(Nc1ccccc1)Nc1nc(CCC(=O)N2CCCC2)cs1	0	-	-	-	-
CCc1cccc(C)c1NC(=S)NCc1ccc2c(c1)cc(C)n2C	53	0	0	0	0
COc1ccc(C(=O)NN=C(Cc2ncc[nH]2)c2ccccc2)cc1	0	0	0	-	-
CCOc1ccc(C(=O)NC(=S)Nc2ccccc2N2CCCCC2)cc1[N+](=O)[O-]	0	0	0	0	0
COc1ccc(CC(=O)Nc2cc(C)nn2-c2nc3c(cnn3-c3cccc(C)c3C)c(=O)[nH]2)cc1	60.0	-	-	-	-
O=C(c1cccc(N2CCCC2=O)c1)N1CCC2(CC1)OCCO2	0	0	0	0	0
Cc1ccc(-c2cc(-c3ccccc3)nc(N)c2C#N)o1	0	0	0	0	82.6
NC(=O)c1cc2ccccc2oc1=NCc1ccccc1	0	0	0	0	0
CC[C@@H](C)[C@@H]1CN([C@@H](C)CN2CCC[C@H]2CN2C(N)=NC[C@H]2CC(C)C)C(=N)N1CCc1ccc(Cl)c(Cl)c1	0	-	-	-	0
CCSc1nnc(NC(=O)CSCc2ccco2)s1	0	-	-	-	-
O=c1c2[nH]c3ccc(Br)cc3c2ncn1CCCn1ccnc1	60.7	0	0	0	0
CCOc1ccccc1Nc1nc(-c2sc(NC(=O)c3ccc([N+](=O)[O-])cc3)nc2C)cs1	-	-	-	77.5	-
